Compound activity from PubChem BioAssay.
This is a sample that favours compounds with a hit; in the whole collection about 1.5% have one here.
N-glyco inh – increase of ERlucT glycosylation luciferase signal, primary screen, N-linked glycosylation inhibitor project, D54 ERlucT cells, luminescence, set 2 | D54 ERlucT glycosylation luciferase reporter, 24 h; percent of 100 nM tunicamycin response | reporter increase, % at 12.5 µM | hit rate 0.23% among 360,000 | AID 588692, 2011;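 active means mean luciferase reporter signal, scaled so untreated is 0 and the glycosylation-blocking control 100, at or above a set limit in every replicate; inconclusive means mean reaches the limit but not every replicate does; inactive means mean below the limit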;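 further: luciferase carries N-glycosylation sites so blocking glycosylation raises the light; 0% = median of neutral control wells and 100% = median of 100 nM tunicamycin wells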
PvdQ acylase – P. aeruginosa PvdQ acylase inhibitors, primary screen, biochemical, fluorescence, plate reader and imaging, single point | PvdQ acylase [Pseudomonas aeruginosa LESB58] | purified PvdQ acylase | inhibition, % at 10 µM | hit rate 0.063% among 340,000; in the data active means inhibition above about 30%, passing the limit was not always enough; inconclusive means no clear call, values can overlap the other calls;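 further: 0% = vehicle neutral wells and 100% = reference inhibitor wells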
RAD52 inh – RAD52 DNA annealing inhibitors, primary screen, biochemical, FRET, single point, set 2; DNA repair protein RAD52 homolog (Homo sapiens), P43351; recombinant RAD52 DNA annealing, FRET fluorescence; inhibition, % at 18.7 µM; hit rate 0.46% among 360,000;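 active means every replicate showing at least 50% inhibition; inconclusive means mean inhibition at least 50% but not in every replicate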
RAD54 inh – inhibitors of human RAD54 branch migration, primary screen, biochemical, fluorescence, single point. DNA repair and recombination protein RAD54-like (Homo sapiens), Q92698. RAD54 Holliday junction branch migration, FAM/BHQ fluorescence. inhibition, % at 10.4 µM. hit rate 0.14% among 360,000. AID 602329, 2012;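 active means mean normalized replicate activity at least 40 and at least half of replicates scoring 40 or more; inconclusive means only one of the two criteria met; inactive means mean below 40 and under half of replicates reaching 40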;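 further: 0% = median of neutral control wells and 100% = median of positive control wells; inhibitors cause a drop in the FAM fluorescence signal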
Target sequence (Q92698 whole entry, looked up): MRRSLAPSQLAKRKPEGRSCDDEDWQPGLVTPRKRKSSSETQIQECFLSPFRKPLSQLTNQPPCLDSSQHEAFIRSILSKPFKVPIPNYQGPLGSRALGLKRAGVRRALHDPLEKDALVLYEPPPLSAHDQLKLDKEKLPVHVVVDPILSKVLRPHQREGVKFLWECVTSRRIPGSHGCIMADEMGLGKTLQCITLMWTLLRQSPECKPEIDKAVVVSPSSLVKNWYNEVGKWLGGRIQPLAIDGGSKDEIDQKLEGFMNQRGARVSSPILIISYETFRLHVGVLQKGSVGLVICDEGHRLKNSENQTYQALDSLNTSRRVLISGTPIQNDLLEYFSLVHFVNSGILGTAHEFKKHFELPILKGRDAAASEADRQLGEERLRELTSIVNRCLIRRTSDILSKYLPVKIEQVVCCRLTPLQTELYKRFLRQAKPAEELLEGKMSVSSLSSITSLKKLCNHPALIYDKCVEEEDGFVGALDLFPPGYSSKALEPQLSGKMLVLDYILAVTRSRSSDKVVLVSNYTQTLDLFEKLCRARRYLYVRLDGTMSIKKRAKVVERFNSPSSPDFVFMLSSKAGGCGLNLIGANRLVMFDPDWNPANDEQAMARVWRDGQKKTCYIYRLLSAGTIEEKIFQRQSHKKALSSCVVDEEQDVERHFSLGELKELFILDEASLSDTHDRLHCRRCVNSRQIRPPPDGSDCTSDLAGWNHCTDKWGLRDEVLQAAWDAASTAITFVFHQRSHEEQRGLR
dFosB act – activators of delta FosB homodimer, primary screen, biochemical, fluorescence polarization, TAMRA-CDK5 oligo, single point; AID 493131, 2011; purified delta FosB; percent of positive-control signal above neutral wells; activation, % at 25 µM; Protein FosB (Mus musculus), P13346; hit rate 0.99% among 340,000;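 active means mean activation above about 17%, with every replicate also reaching it, limit read from the data, passing the limit was not always enough; inconclusive means only one of the two conditions met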
CFTR F508del cor – F508del CFTR correction, initial screen, CFBE line, single point; AID 720511, 2013; hit rate 0.36% among 350,000; activity (quench increase), % at 7.58 µM; CFBE cells, YFP halide quenching; stimulated with forskolin plus potentiator P3; % fluorescence drop versus neutral controls;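 active means mean added fluorescence quench of at least 8% versus neutral control, with both replicates also reaching 8%; inconclusive means only one of the mean or replicate conditions met; inactive means mean below 8% and not both replicates reaching 8%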;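 further: cells transiently co-express mutant CFTR-F508del with the halide-sensitive YFP; corrector assay measuring rescue of mutant channel to the surface after 24 h compound exposure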
DNA binder FP – DNA-binding compounds via dye displacement, dose response, artefact control for RAD52 inhibitor project, biochemical, fluorescence polarization, cherry-pick; shares compounds with RAD52 inh; Salmon sperm DNA/acridine orange FP displacement; AC50, µM; hit rate 8% among 1,000;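 active means fitted half-maximal concentration for signal loss at or below twice the highest dose tested, in every separate run, actives reach about 64 µM in these data; inconclusive means runs disagree, or flat partial signal loss, or poor fit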
Numbers without * were called inactive; i = inactive; u = inconclusive; x = no result given; ! = not active in a repeat.

SMILES | N-glyco inh | PvdQ acylase | RAD52 inh | RAD54 inh | dFosB act | CFTR F508del cor | DNA binder FP
NC1=NC[C@H](Cc2ccc(O)cc2)N1CCC12CC3CC(CC(C3)C1)C2 | 3.1 | -12.6 | 52.8* | 5.9 | -1.9 | 2.4 | i
CN(C)CCSc1nc(O)c(-c2ccccc2)c(=O)n1-c1ccccc1 | 4.4 | 9.4 | -9.5 | x | -13.2 | 0.2 | x
CCN1CCN(Cc2c(C(=O)N/N=C(\C)c3ccc(Cl)cc3)nnn2-c2nonc2N)CC1 | -0.8 | -14.2 | 94.0* | 15.5 | -1.9 | 2.0 | i
COc1ccc(C(C#N)c2nc3ccccc3nc2Cl)cc1 (stereo unspecified) | -0.9 | 2.8 | -2.1 | 7.3 | 3.5 | 1.5 | x
C[C@@H]1CN([C@@H](C)CO)C(=O)Cc2cc(NS(=O)(=O)c3cn(C)cn3)ccc2O[C@H]1CN(C)C(=O)NC1CCCCC1 | x | x | x | -1.2 | x | 1.2 | x
C[C@H](CO)N1C[C@H](C)[C@H](CN(C)C(=O)Nc2ccc(-c3ccccc3)cc2)OCc2ccccc2-c2ccccc2C1=O | x | x | 12.2 | x | x | -4.1 | x
NCCNCCNCCN | 1.5 | 7.0 | 94.3* | 21.2 | 1.3 | -0.1 | i
COc1nc(N=C(N)N)nc2ccc(C)cc12 | x | x | 79.2* | x | x | 3.9 | i
CC(Sc1nnc(NC(=O)c2cc3ccccc3oc2=O)s1)c1ccccc1 (stereo unspecified) | 3.5 | -11.1 | 53.4* | 7.0 | -6.7 | 2.8 | i
C[C@@H]1CN([C@@H](C)CO)C(=O)Cc2cc(NC(=O)CCCCCC(=O)Nc3ccccc3N)ccc2O[C@@H]1CN(C)CC1CC1 | x | x | 11.7 | x | x | -0.8 | x
Nc1c(C(=O)Nc2ccc(S(=O)(=O)N3CCCC3)cc2)sc2nc3cc4c(cc3cc12)CCC4 | 17.8 | -4.6 | x | x | -3.1 | x | x
CN1c2ccc(C3=CCCCC3)cc2[C@@H]2[C@@H](CCN2C(=O)C2CCC2)[C@H]1CO | x | x | 27.5 | x | x | 2.5 | x
O=C(COC(=O)c1cc(=O)[nH]c2ccccc12)Nc1nccs1 | -1.6 | -1.7 | -25.5 | 10.8 | u | 2.5 | x
C[C@@H]1CN([C@@H](C)CO)C(=O)c2cc(Br)cnc2O[C@H]1CN(C)C(=O)C1CCOCC1 | x | x | -2.0 | -0.5 | x | 1.2 | x
CCN1CCN(Cc2ccc(NC(=O)c3ccc(C)c(NC(=O)c4cccc5[nH]ccc45)c3)cc2C(F)(F)F)CC1 | -15.6 | -5.0 | 89.4*! | 7.5 | 2.3 | -0.1 | i
Cc1ccc(NCCN(C)C)c2c(=O)c3cc(O)ccc3sc12 | 62.5* | -6.1 | 84.2* | x | 42.6* | 0.7 | 11.9µM*
CN1CCN(CC(O)COc2ccc(C34CC5CC(CC(C5)C3)C4)cc2)CC1 (stereo unspecified) | -8.4 | 0.5 | 56.5* | 26.5 | 8.9 | -7.1 | i
COc1cc2nc(N(CCCN(C)C)C(=O)c3ccc(C(=O)c4ccccc4)cc3)sc2cc1OC | -7.6 | -0.2 | 71.6* | 30.1 | 4.4 | -1.2 | i
CCN1CCN(c2ccc(N=Cc3ccccc3O)cc2)CC1 | 2.6 | -14.5 | 98.9* | x | -0.5 | -1.4 | i
Cc1ccc(Nc2nc(Cl)c(C=O)s2)cc1Cl | 7.9 | -9.8 | -40.3 | x | 4.8 | -1.7 | x
O=C(C[C@H]1C=C[C@H](NC(=O)c2ccc3c(c2)OCO3)[C@H](CO)O1)NCc1ccc(F)cc1 | x | x | -6.4 | x | x | -0.4 | x
COC(=O)C[C@@H]1CC[C@H]2[C@H](COc3ccc(NC(=O)NC(C)C)cc3C(=O)N2C)O1 | x | x | -3.8 | 1.2 | x | -1.4 | x
COc1ccc(-c2cc(C(=O)Nc3ccccc3O)c3ccccc3n2)cc1OC | 0.5 | 6.3 | -17.4 | x | -11.9 | -1.1 | x
CCOc1cccc2sc(N(CCN(C)C)C(=O)c3cc4ccccc4cc3OC)nc12 | -0.9 | 6.3 | 64.4* | 23.0 | u | -0.9 | i
CCC[C@@H](CN1CCC[C@H]1CN1C(N)=NC[C@H]1CC(C)C)N1C[C@@H](Cc2ccccc2)N(CCCC2CCCC2)C1=N | -0.7 | -13.5 | 58.5* | 13.9 | -7.4 | 3.0 | i
SMILES | N-glyco inh | PvdQ acylase | RAD52 inh | RAD54 inh | dFosB act | CFTR F508del cor | DNA binder FP
CC(C)CCNCC(O)CON=C1c2ccccc2-c2ccccc21 (stereo unspecified) | -2.9 | -13.0 | 66.0* | x | -17.2 | -4.8 | i
COc1cccc(S(=O)(=O)Nc2ccc3c(c2)C(=O)N(C)[C@@H]2CC[C@H](CC(=O)O)O[C@H]2CO3)c1 | x | x | x | -7.0 | x | 1.8 | x
Cc1ccc(S(=O)(=O)CCC(=O)NCCc2ccc(Cl)cc2)cc1 | 0.1 | 8.0 | 7.1 | 1.5 | -3.2 | -3.6 | x
CC1(C)Nc2cccc3cccc(c23)N1 | 3.8 | -25.0 | 65.4* | 8.8 | 3.0 | -1.7 | i
Cc1cc(C(C)(C)CC(C)(C)C)ccc1OCCOCC[N+](C)(C)Cc1ccccc1 | u | -4.1 | 90.7* | 33.0 | -9.4 | 5.0 | u
CCOc1cccc2sc(N(CCCN(C)C)C(=O)c3ccc(C(=O)c4ccccc4)cc3)nc12 | 0.9 | -12.1 | 51.5* | 35.1 | 12.0 | -4.7 | i
O=c1cc(NCCO)c2ccccc2o1 | 1.5 | -4.1 | x | 0.0 | -8.6 | x | x
CC[C@@H](C)[C@@H]1CN([C@@H](C)CN2CCC[C@H]2CN2C(N)=NC[C@H]2CC(C)C)C(=N)N1CCc1ccc(Cl)c(Cl)c1 | 0.9 | -5.3 | 36.9 | 16.3 | -8.5 | 1.8 | x
CCCC#Cc1cnc2c(c1)C(=O)N([C@@H](C)CO)C[C@@H](C)[C@H](CN(C)C(=O)Nc1ccccc1F)O2 | x | x | -1.9 | -8.1 | x | -0.5 | x
CO[C@H]1CN(C)C(=O)c2ccc(NC(=O)C3CC3)cc2OC[C@H](C)N(CC2CCOCC2)C[C@@H]1C | x | x | -10.4 | x | x | 1.2 | x
C[C@@H]1CN([C@H](C)CO)C(=O)c2cc(NC(=O)Nc3ccccc3)ccc2O[C@H]1CN(C)Cc1ccccc1 | x | x | 15.0 | 13.7 | x | -0.4 | x
CCCCNC(=S)Nc1ccc2nc(N3CCN(CC)CC3)cc(C)c2c1 | -6.0 | 0.1 | 56.8* | 30.4 | -4.9 | 2.0 | i
COc1cccc(C#Cc2cnc3c(c2)C(=O)N([C@@H](C)CO)C[C@@H](C)[C@H](CN(C)C(=O)C2CCC2)O3)c1 | x | x | 2.8 | 3.6 | x | 0.0 | x
CCN1CCN(Cc2ccc(NC(=O)c3ccc(C)c(NC(=O)c4nccnc4N)c3)cc2C(F)(F)F)CC1 | -12.2 | 3.1 | 67.2* | 11.5 | -38.2 | -1.0 | i
Cc1cccc2sc(N(CCCN(C)C)C(=O)c3ccc(Cl)s3)nc12 | 0.2 | -5.9 | 56.5* | 9.7 | -15.1 | 0.2 | i
CN(C)CCCNC(=O)C[C@H]1C[C@H](C(=O)N2CCOCC2)[C@@]2(CCC3CCCC3)c3[nH]c4cc(-c5ccco5)ccc4c3CCN2C1=O | -5.2 | -8.8 | 51.6* | 28.7 | -17.1 | 0.4 | i
CC(C)NC(=O)N(C)C[C@@H]1OCCCC[C@@H](C)Oc2ccc(NS(=O)(=O)c3ccccc3)cc2C(=O)N([C@@H](C)CO)C[C@H]1C | x | x | 5.4 | -0.5 | x | -1.7 | x
CCC[C@@H](CN1CCC[C@H]1CN1C(N)=NC[C@H]1CC(C)C)N1C[C@@H]([C@H](C)CC)N(CCc2ccc(Cl)c(Cl)c2)C1=N | 1.7 | 2.5 | 50.6* | 19.7 | 4.6 | 1.2 | i
